Assay results from PubChem BioAssay.
Activity calls are given as the source filed them.

What was measured:
[1] = anti-His antibody binders, primary screen, artefact control for SMM control protein annotation, biochemical, small-molecule microarray, 635 nm fluorescence (AID 1128); conditions: anti-His Alexa647 antibody binding, higher = more signal;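 further: score merges feature fluorescence with signal-to-noise for each printed compound spot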
[2] = system: Human papillomavirus type 1a E7 protein (residues 1-88); test: HPV1a E7 small-molecule binders, primary screen, biochemical, small-molecule microarray, residues 1-88, 635 nm (AID 1129); conditions: small-molecule microarray binding, fluorescence 635 nm; higher = more signal
[3] = molecular target: Focal adhesion kinase 1 (Homo sapiens) (UniProt Q05397); test: small-molecule microarray binders of FAK, primary screen, biochemical, 635/667 nm fluorescence, BSA, DTT (AID 1130); conditions: PTK2 binding, 635 nm fluorescence, higher = more signal;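 further: composite of spot emission at 667 nm and signal to noise over triplicate slides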
[4] = system: Fibrinogen (Alexa647-labelled); test: fibrinogen binders on compound microarrays, profiling panel, artefact control for SMM control-protein annotation, biochemical, small-molecule microarray, 635/667 nm fluorescence (AID 1131); conditions: fibrinogen-A647 binding fluorescence, higher = more signal;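 further: z-score merges 667 nm fluorescence with per-spot signal-to-noise over triplicate slides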
[5] = molecular target: Follistatin (Homo sapiens) (UniProt P19883); test: follistatin binders on small-molecule microarrays, primary screen, biochemical, small-molecule microarray, 635/667 nm fluorescence (AID 1132); conditions: FST binding, 635 nm fluorescence, higher = more signal
[6] = molecular target: Fibroblast growth factor 2 (Homo sapiens) (UniProt P09038); test: FGF2 binders on small-molecule microarrays, primary screen, biochemical, small-molecule microarray, 635/667 nm fluorescence (AID 1133); conditions: small-molecule microarray binding, FGF2, fluorescence 635/667; higher = more signal
[7] = mitochondrial membrane potential change in A549 cells, profiling panel, cell-based, JC-1 fluorescence, basal, 24 h, 100 nL (AID 1138); conditions: higher = more signal;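 further: A549 lung adenocarcinoma cells under basal conditions with no added stimulus; test concentration not given here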
Lefty1 = Lefty1 binders on small-molecule microarrays, primary screen, biochemical, small-molecule microarray, 635/667 nm fluorescence (AID 1139); conditions: small-molecule microarray binding, fluorescence 635/667; higher = more signal
[8] = system: wheat germ agglutinin (Triticum aestivum), Alexa647-labelled; test: wheat germ agglutinin binders on compound microarrays, profiling panel, artefact control for SMM control-protein annotation, biochemical, small-molecule microarray, 635/667 nm fluorescence (AID 1140); conditions: WGA-A647 binding, 635 nm fluorescence, higher = more signal;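 further: score merges 667 nm feature emission with signal to noise over triplicate slides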
[9] = molecular target: Luciferin 4-monooxygenase (Photinus pyralis) (UniProt P08659); test: firefly luciferase enzyme inhibitors, primary screen, biochemical, luminescence, purified enzyme, 2006 set (AID 1141); conditions: SteadyGlo luminescence, 30 min, higher = more signal, called active from +8 up or from −8 down;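 further: cell-free assay with purified firefly luciferase at 100 ng per well in PBS; test concentration not given here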
Luciferin 4-monooxygenase (Photinus pyralis), sequence (P08659 whole entry, looked up): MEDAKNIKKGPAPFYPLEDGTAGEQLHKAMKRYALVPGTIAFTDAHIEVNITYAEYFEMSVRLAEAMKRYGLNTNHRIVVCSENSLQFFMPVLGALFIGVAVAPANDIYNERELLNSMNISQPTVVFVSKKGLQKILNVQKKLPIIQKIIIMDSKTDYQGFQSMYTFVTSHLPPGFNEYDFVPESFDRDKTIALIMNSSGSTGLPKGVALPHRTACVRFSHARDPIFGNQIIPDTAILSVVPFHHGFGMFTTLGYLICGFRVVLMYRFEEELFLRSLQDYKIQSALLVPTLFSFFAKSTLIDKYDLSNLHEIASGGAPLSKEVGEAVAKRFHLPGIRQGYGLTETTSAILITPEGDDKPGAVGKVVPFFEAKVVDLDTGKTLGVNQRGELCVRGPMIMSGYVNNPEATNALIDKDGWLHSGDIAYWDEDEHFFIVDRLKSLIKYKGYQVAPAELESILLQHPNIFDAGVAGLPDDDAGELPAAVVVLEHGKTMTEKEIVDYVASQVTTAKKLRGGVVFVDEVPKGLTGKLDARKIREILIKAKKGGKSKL

Follistatin (Homo sapiens), sequence (P19883 whole entry, looked up): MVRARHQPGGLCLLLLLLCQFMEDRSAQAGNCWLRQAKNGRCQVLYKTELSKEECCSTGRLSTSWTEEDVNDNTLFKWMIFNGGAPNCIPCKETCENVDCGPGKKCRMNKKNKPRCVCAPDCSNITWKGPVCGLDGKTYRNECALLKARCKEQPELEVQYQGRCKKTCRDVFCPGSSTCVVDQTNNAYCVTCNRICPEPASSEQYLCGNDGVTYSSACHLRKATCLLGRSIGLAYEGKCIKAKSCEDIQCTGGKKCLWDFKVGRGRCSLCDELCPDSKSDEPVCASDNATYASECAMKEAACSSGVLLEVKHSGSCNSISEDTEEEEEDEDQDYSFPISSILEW
Focal adhesion kinase 1 (Homo sapiens), sequence (Q05397 whole entry, looked up): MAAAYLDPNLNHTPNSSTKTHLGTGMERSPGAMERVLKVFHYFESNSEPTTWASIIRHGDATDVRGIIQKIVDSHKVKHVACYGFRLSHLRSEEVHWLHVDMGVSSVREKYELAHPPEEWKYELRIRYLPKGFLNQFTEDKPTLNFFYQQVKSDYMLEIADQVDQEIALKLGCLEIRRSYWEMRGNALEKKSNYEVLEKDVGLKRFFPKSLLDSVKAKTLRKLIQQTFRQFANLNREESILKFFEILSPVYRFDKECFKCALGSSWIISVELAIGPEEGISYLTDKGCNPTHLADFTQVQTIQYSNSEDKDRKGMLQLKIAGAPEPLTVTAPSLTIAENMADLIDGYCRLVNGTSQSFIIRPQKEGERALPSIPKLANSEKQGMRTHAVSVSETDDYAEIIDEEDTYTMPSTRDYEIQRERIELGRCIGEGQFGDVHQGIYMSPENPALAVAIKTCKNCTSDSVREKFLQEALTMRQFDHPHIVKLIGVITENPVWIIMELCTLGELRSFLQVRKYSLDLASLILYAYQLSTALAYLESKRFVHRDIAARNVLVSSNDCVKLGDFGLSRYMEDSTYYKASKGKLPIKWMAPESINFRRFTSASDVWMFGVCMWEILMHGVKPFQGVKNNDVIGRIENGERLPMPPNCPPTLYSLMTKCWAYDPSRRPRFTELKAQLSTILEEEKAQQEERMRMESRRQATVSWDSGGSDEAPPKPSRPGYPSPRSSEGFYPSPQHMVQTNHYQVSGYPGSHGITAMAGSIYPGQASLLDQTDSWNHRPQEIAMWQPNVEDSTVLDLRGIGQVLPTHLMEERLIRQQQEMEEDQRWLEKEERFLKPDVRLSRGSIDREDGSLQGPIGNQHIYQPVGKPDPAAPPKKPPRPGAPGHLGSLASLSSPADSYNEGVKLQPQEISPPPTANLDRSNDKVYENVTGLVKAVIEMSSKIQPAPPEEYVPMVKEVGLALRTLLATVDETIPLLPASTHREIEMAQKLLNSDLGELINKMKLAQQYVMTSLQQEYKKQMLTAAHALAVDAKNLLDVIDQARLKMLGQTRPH
Fibroblast growth factor 2 (Homo sapiens), sequence (P09038 whole entry, looked up): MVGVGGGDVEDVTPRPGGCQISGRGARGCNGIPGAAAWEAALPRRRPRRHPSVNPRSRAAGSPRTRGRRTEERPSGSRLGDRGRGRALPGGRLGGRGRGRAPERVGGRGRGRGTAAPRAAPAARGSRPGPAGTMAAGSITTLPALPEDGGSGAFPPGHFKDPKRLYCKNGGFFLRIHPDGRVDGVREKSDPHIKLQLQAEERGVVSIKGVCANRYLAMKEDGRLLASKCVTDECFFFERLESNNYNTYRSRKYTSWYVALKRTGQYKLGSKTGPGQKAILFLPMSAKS

Structure (SMILES)	composite z-score [1]	composite z-score [2]	composite z-score [3]	composite z-score [4]	composite z-score [5]	composite z-score [6]	z-score [7]	composite z-score (Lefty1)	composite z-score [8]	z-score [9]
Cc1ccccc1C(O)C1C=CC2C(=O)NC(=O)C2N1Nc1ccccn1 (stereo not given)	0.744	0.108	0.0312	0.693	-0.145	-0.227	0.0755	-0.0955	0.159	-0.792 (inactive)
C=C[C@@H](OC)[C@H](OC(=O)Nc1ccc(OC)cc1)c1ccc(O)c(F)c1	0.0143	-0.0707	0.0004	-0.808	1.2	0.659	-0.116	1.35	-0.251	-3.89 (inactive)
C=CC[C@H](OC(=O)Nc1ccc(SC)cc1)c1ccc(O)c2ccccc12	0.942	1.23	0.492	0.938	1.36	1.23	-1.72	1.08	0.937	-4.58 (inactive)
CCOC(=O)C1=CC[C@@H](c2ccccc2F)N(S(=O)(=O)c2ccc(C)cc2)[C@H]1c1ccccc1	0.477	1.07	0.13	0.756	0.685	0.0808	1.4	0.644	0.349	1.56 (inactive)
O=C1O[C@H](c2ccccc2)[C@H](c2ccccc2)N2[C@H]1[C@@H](C(=O)O)[C@]1(C(=O)Nc3ccc(C#CCCO)cc31)[C@H]2c1ccccc1OCCO	0.84	0.0764	0.0281	0.289	0.622	-0.0212	-0.689	0.404	0.842	-0.747 (inactive)
COc1ccc([Si](C)(C)[C@H]2[C@H](CC(=O)N3CCC[C@H]3CO)O[C@@]3(C(=O)N(Cc4ccc(N5CCOC5=O)cc4)c4ccccc43)[C@@H]2C)cc1	2.43	1.18	0.395	0.692	1.34	1.56	2.59	1.16	0.697	0.31 (inactive)
C=CCNC(=O)[C@@H]1[C@H]2C(=O)O[C@H](c3ccccc3)[C@H](c3ccccc3)N2[C@H](c2ccc(O)cc2)[C@@]12C(=O)N(C(=O)OCCOC)c1ccc(C#CC3=CCCCC3)cc12	1.11	1.19	0.664	0.708	1.27	1.54	-0.22	0.701	0.729	-0.959 (inactive)
[N-]=[N+]=Nc1ccccc1[C@@H]1OC(c2ccc(OCCCO)cc2)=N[C@]1(Cc1ccccc1)C(=O)N1CCCCC1	0.782	1.24	0.218	1.02	1.21	0.768	-1.07	0.816	1.03	-5.31 (inactive)
O[C@@H](Cc1ccccc1)[C@@H](/C=C/C1CC1)N(CC#Cc1ccccc1)Cc1ccccc1Br	0.167	-0.33	0.284	-0.651	-1.12	-1.71	0.163	-0.512	-1.11	-0.375 (inactive)
COc1cccc(C)c1NC(=O)O[C@H]1[C@H](OC(=O)Nc2ccccc2-c2ccccc2)[C@H](OC(=O)Nc2ccccc2-c2ccccc2)[C@@H](OC)O[C@@H]1CO	0.528	1.22	0.588	0.974	1.35	0.79	-0.41	0.906	0.79	-0.33 (inactive)
CCOC(=O)C[C@H]1[C@H](OC(=O)c2cc3ccccc3oc2=O)[C@@H](NC(=O)c2ccccc2)c2cc(OCCCO)ccc2N1C(=O)c1ccccc1	0.29	0.828	0.138	0.37	0.744	1.18	-0.816	0.443	0.0432	0.713 (inactive)
COCCCNC(=O)[C@@]1(Sc2ccc(C)cc2)CC(=O)N(C2Cc3ccccc3C2)[C@@H]1c1ccc(CO)cc1	0.72	0.336	-0.296	-0.841	-1.22	-1.35	-0.318	-1.1	-1.47	0.925 (inactive)
C=CCNC(=O)[C@@H]1[C@H]2C(=O)O[C@H](c3ccccc3)[C@H](c3ccccc3)N2[C@H](c2ccc(OCCO)cc2)[C@@]12C(=O)N(C(=O)OCCOC)c1ccc(C#Cc3ccc(OC)cc3)cc12	0.81	1.16	0.066	0.785	1.27	0.93	-1.41	0.901	0.939	-0.728 (inactive)
CN(C)C(=O)[C@]1(Cc2ccccc2CN=[N+]=[N-])N=C(c2ccc(OCCCO)cc2)O[C@@H]1c1ccccc1	2.24	1.22	0.48	0.947	0.987	0.658	-0.439	0.035	1.02	0.582 (inactive)
CC(CO)N1C(=O)[C@@H]2[C@H]3C(=O)OCC=C[C@H]3OC23C=CCN(Cn2nnc4ccccc42)C(=O)[C@@H]13 (stereo not given in full)	-1.02	-1.43	-0.432	-0.8	-0.72	-0.358	-0.528	-0.406	-0.596	0.27 (inactive)
C[N+](C)(C)CCCCCCNC(=O)[C@@H]1C[C@@H]2C(=O)N3CCC[C@H]3C(=O)N2[C@@H]1c1ccc(O)cc1	1.36	0.451	0.0225	-0.472	1.4	1.42	-1.19	1.3	0.6	0.824 (inactive)
CCCN1C(=O)[C@@]2(Cc3ccccc31)N=C(c1ccc(OCCCO)cc1)O[C@H]2c1ccccc1	0.293	1.17	0.881	0.829	1.23	1.31	1.69	0.256	0.801	-3.25 (inactive)

Structure (SMILES)	composite z-score [1]	composite z-score [2]	composite z-score [3]	composite z-score [4]	composite z-score [5]	composite z-score [6]	z-score [7]	composite z-score (Lefty1)	composite z-score [8]	z-score [9]
O=C1CS(=O)(=O)C(c2cccc([N+](=O)[O-])c2)N1c1ccccc1 (stereo not given)	1.67	1.16	0.596	0.522	0.469	0.698	1.53	-0.269	0.909	-1.61 (inactive)
O=C1[C@H]2C=C(I)[C@H](C[C@@H]2OCCOCCO)[C@@]12CO2	-0.0655	0.747	0.0017	0.0216	0.697	0.952	-0.43	0.858	-0.12	0.818 (inactive)
CC1CC/C=C\[C@H]2OC34C=CCN(c5ccc6ccccc6c5)C(=O)[C@H]3N(CCCO)C(=O)[C@@H]4C2C(=O)O1 (stereo not given in full)	1.08	-0.453	-0.633	-0.794	-0.82	-1.86	-0.148	-1.12	-0.985	-0.212 (inactive)
CS(=O)(=O)CCOC(=O)C1=CC(CCCO)=CC(c2ccc(CN3CCCC3)cc2)N(Cc2sc3ccccc3c2Cl)C=C1C(=O)OCCS(C)(=O)=O (stereo not given)	2.17	1.18	0.45	1	0.526	1.21	2.31	0.722	1.31	-1.57 (inactive)
COc1ccc([Si](C)(C)[C@H]2[C@H](CC(=O)N3Cc4ccccc4C[C@H]3CO)O[C@@]3(C(=O)N(Cc4ccc(N5CCOC5=O)cc4)c4ccccc43)[C@@H]2C)cc1	1.14	0.923	0.109	0.339	1.32	1.39	0.516	1.22	0.396	-0.246 (inactive)
CC(C)=C1C(=O)C(c2ccccc2)=C2CN3C(=O)N(CCc4ccccc4)C(=O)[C@]3(Cc3ccc(C(F)(F)F)cc3)[C@H]21	-0.0822	0.566	1.01	-0.0056	0.0359	-1.29	1.57	-1.16	0.8	0.359 (inactive)
COC(=O)[C@@H]1N=C(c2ccc(OCCCO)cc2)O[C@@H]1c1ccccc1	1.33	-0.314	-0.137	-0.887	-1.36	-0.837	0.135	-0.447	-0.0306	-13.4 (active)
O=C(c1ccccc1)N1C(=O)[C@]2(Cc3ccccc31)N=C(c1ccc(OCCCO)cc1)O[C@@H]2c1ccccc1	1.87	1.23	0.677	0.965	1.24	0.944	-2.12	0.764	0.305	-1.33 (inactive)
CCCCCN1CC=CC23O[C@@H]4/C=C\CCCOC(=O)C4[C@H]2C(=O)N(C(C)CO)[C@@H]3C1=O (stereo not given in full)	0.465	-0.402	-0.249	0.659	-0.87	-1.08	0.17	-0.476	0.916	-0.179 (inactive)
C#CCN([C@@H](Cc1ccccc1)C(=O)OC)[C@@H](/C=C/C1CC1)[C@H](O)Cc1ccccc1	-0.429	-0.515	-0.157	-0.873	0.722	-0.0248	3.45	0.166	0.0211	0.412 (inactive)
CN(C)C(=O)[C@@]1(Cc2ccccc2CN=[N+]=[N-])N=C(c2ccc(OCCCO)cc2)O[C@H]1c1ccccc1N=[N+]=[N-]	2.09	1.27	0.801	0.983	0.711	-0.0088	-1.02	0.627	1.22	-6.81 (inactive)
CCCC[C@@H]1C[C@H]1[C@@H](NC(=O)c1cccs1)c1ccccc1C(F)(F)F	1.01	1.2	-0.157	0.982	-0.152	0.28	0.245	-0.716	0.839	1.75 (inactive)
CC1CC/C=C\[C@H]2OC34C=CCN(C(C)(C)C)C(=O)[C@H]3N(CCCCCO)C(=O)[C@@H]4C2C(=O)O1 (stereo not given in full)	-1.24	-1.07	-0.83	-1.65	-0.898	-0.447	-0.227	-0.113	-0.51	0.152 (inactive)
COc1cc(OC)c(C(O)C2C=CC3C(=O)N(Cc4ccccc4)C(=O)C3N2n2cnnc2)cc1Br (stereo not given)	2.21	1.17	0.381	0.973	1.03	-0.148	-1.08	0.363	1.02	0.647 (inactive)
COC(=O)c1c(CC[C@@H](CO)NC(=O)N2CCC[C@H]2Cn2cc(C3(O)CCCCC3)nn2)oc(C(C)=O)c1C(=O)OC	0.794	0.759	-0.0763	0.888	0.745	1.59	-0.403	1.39	-0.0239	0.97 (inactive)
COc1ccc(CCNC(=O)[C@@]2(Cc3ccccc3I)c3ccccc3C(=O)N(C3CCCCC3)[C@H]2c2ccc(CO)cc2)cc1	0.362	0.839	0.22	0.434	0.341	-0.199	0.348	0.106	0.177	1.18 (inactive)
CN(C)CCCCCCNC(=O)[C@@H]1C[C@@H]2C(=O)N3CCC[C@H]3C(=O)N2[C@@H]1c1cccc(OCCO)c1	2.58	1.23	0.338	0.552	1.37	1.58	-0.17	1.48	1.1	-0.138 (inactive)
